Compound activity: PubChem, National Center for Advancing Translational Sciences (NCATS)
Hits are enriched below; roughly 12% of the tested compounds scored in any of these assays.
AmpC detergent – qHTS Inhibitors of AmpC Beta-Lactamase (assay with detergent). P00811. AmpC hydrolysis of nitrocefin, absorbance 480 nm, 0.01% Triton. Potency, µM (doses to about 114 µM), for the others: at the top dose activity change, negative = inhibition, usual class: inhibitors. 370,000 tested, 0.041% active;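 also: 0% = no-compound wells and -100% = no-enzyme wells; nearly all actives have a fitted effect of over 25% in size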
Target sequence (P00811 whole entry, looked up): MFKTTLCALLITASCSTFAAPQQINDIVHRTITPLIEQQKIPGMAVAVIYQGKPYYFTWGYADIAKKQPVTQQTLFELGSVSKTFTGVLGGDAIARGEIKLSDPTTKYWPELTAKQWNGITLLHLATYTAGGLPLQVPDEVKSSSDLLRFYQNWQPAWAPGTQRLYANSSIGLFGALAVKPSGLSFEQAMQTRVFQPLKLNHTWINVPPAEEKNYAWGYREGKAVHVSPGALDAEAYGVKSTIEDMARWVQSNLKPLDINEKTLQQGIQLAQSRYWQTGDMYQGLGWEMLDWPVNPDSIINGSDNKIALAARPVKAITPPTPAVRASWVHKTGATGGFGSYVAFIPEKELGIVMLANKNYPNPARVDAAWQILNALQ
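20 mM phosphate pH 7.0 + 0.01% (detergent screen) or 0.0001% Triton X-100; 5.3 nM AmpC reagent; cpd preinc 15 min RT; nitrocefin (800 uM stock) to start; A480 q20 s × 4 min; Activity was normalised to no-enzyme and no-compound control wells.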
SARS PLP yeast – qHTS of Yeast-based Assay for SARS-CoV PLP | 330,000 tested, 0.19% active | Potency, µM (top dose mostly 32.9 µM), for the others: at the top dose activity, positive = growth rescue, usual class: activators | S. cerevisiae expressing SARS-CoV PLpro, growth rescue; calls by dose curve; also: 0% is about no effect; nearly all actives have a fitted effect of over 55% in size
Sm TGR block – qHTS Assay for the Inhibitors of Schistosoma Mansoni Peroxiredoxins. Potency, µM (top dose mostly 114 µM), for inactives: at the top dose activity change, negative = inhibition, hits mostly inhibitors. AID 485364, 2010. Schistosoma mansoni thioredoxin glutathione reductase (TGR), Q962Y6. 360,000 tested, 3% active. purified TGR, DTNB reduction, TNB absorbance 405 nm; also: % is scaled to controls: 0 for no effect and ±100 for the full control effect; nearly all actives have a fitted effect of over 60% in size
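TGR 20 nM + NADPH 100 uM (dispensed conc.), cpd preinc 15 min RT; start with NADPH (500 uM addition) then DTNB (15 mM addition). Kinetic TNB absorbance, 405 nm filter. Four-parameter Hill fit across titration.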
AmpC no deterg – qHTS Inhibitors of AmpC Beta-Lactamase (assay without detergent). P00811. AmpC nitrocefin hydrolysis, absorbance 480 nm, 0.0001% Triton. Potency, µM (doses to about 57.1 µM), for inactives: at the top dose activity change, negative = inhibition, hits mostly inhibitors. 330,000 tested, 0.52% active. AID 485341, 2010;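 also: plate controls were no compound for no effect and no enzyme for full effect; nearly all actives have a fitted effect of over 20% in size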
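AmpC (5.3 nM in the dispensed reagent) in 20 mM phosphate pH 7.0 with 0.01% (detergent screen) or 0.0001% Triton X-100 was preincubated with compounds for 15 min at room temperature. Nitrocefin was then added from an 800 uM solution, and hydrolysis was followed at 480 nm.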
Pf growth 96h – Primary qHTS for delayed death inhibitors of the malarial parasite plastid, 96 hour incubation. P. falciparum luciferase reporter growth, 96 h. Potency, µM (doses to about 28.7 µM), without a hit: top-dose activity change, negative = inhibition, hits mostly inhibitors. 320,000 tested, 6.9% active; also: % is scaled to controls: 0 for no effect and ±100 for the full control effect
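Infected RBCs, 2% Hct / 0.05% parasitemia final; luciferase-reporter P. falciparum; cpd 96 h, 37 C, 5% CO2; luciferase detection reagent; luminescence.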
Pf growth 48h – Primary qHTS for delayed death inhibitors of the malarial parasite plastid, 48 hour incubation; P. falciparum luciferase growth in erythrocytes, 48 h; Potency, µM (doses to about 28.7 µM), for the others: at the top dose activity change, negative = inhibition, hits mostly inhibitors; 310,000 tested, 5.9% active; also: % is scaled to controls: 0 for no effect and ±100 for the full control effect
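Erythrocytes infected with P. falciparum carrying an integrated firefly luciferase reporter (2% hematocrit, 0.1% parasitemia final) were exposed to compounds in RPMI 1640 with 0.5% Albumax at 37 C, 5% CO2. Growth inhibition was scored as reduced luminescence.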
Starred values were filed as active, the others as inactive; i = inactive; u = inconclusive; x = no result given; [ ] = remark or other dose. Unless noted, calls follow the shape of the dose curve; as a rule, active = well fitted curve in the direction sought with a large enough effect; inconclusive = small, poorly fitted or top-dose-only effect, or another doubt; inactive = no such curve, though single readings can be large; an effect the other way counts as inactive or inconclusive. Potency is read from the fitted curve at half-maximal effect.

SMILES | AmpC detergent | SARS PLP yeast | Sm TGR block | AmpC no deterg | Pf growth 96h | Pf growth 48h
COc1ccc(S(=O)(=O)N2CCCCC2)cc1NC(=O)C1CC1C (centres undefined) | 1% | 0% | 2% | -13% | -17% | 6%
Fc1ccc(CSc2nnc(Cc3sc(-c4ccccc4)nc3-c3ccccc3)o2)cc1 | -2% | -5% | -5% | -9% | 12µM* | x
COc1ccc(NC(=O)CSc2ccccc2)cn1 | -13% | 0% | u | -18% | 65% | 40%
Cn1c(-c2c(N)n(-c3ccccc3)c3nc4ccccc4nc23)nc2ccccc21 | -4% | 0% | 2% | 29% | 6.6µM* | 9.3µM*
CCc1ccc(-n2c(=O)c3c4c(sc3n(CC(=O)N3CCC(C)CC3)c2=O)CCC4)cc1 | 2% | x | -3% | x | x | x
O=C(COC(=O)c1ccc2c(=O)n3c(nc2c1)CCC3)Nc1ccc(OC(F)F)cc1 | -5% | -4% | 4% | 33% | 23% | 15%
O=C(Nc1ccc(N2CCC(c3ccccc3)C2)c(C(=O)O)c1)c1ccc(Cl)cc1 (centres undefined) | 8% | x | -31% | x | x | x
O=C(NCc1ccc(Cl)cc1)c1ccc(-n2cccn2)nc1 | u | 0% | 5% | -30% | 29% | 162%
COc1ccc(CCN(C)C2CCCN(S(=O)(=O)c3ccccc3F)C2)cc1OC (centres undefined) | -18% | -2% | -23% | 47% | 13µM* | u
C#CCOCCOCCOCCNc1nc(N2CCOCC2)nc(N2CCN(C(=O)CCCCCCCCCCNC(=O)[C@H]([C@@H](C)CC)n3cc(CCCCN=C(N)N)nn3)CC2)n1 | -3% | 2% | -22% | 172% | 0.52µM* | 0.37µM*
O=C(CSc1nnc(C2CCCCC2)n1-c1ccccc1)NCc1ccco1 | u | 2% | 45µM* | -4% | 33% | -7%
Cc1cc2nc3c(nc2cc1C)CCCC3 | 5% | 0% | 14% | -9% | 48% | 96%
Cc1cc(=O)c2cc(C(=O)Nc3ccc(C)c(C)c3)ccc2[nH]1 | 23% | x | 0% | x | x | x
COc1ccc(/C=N/NC(=O)c2ccc(O)cc2)cc1CN1CCCc2ccccc21 | -7% | -8% | -6% | -20% | 2.3µM* | u
Cc1ccc(-c2nc(NCCN3CCOCC3)c3ccccc3n2)cc1 | -9% | -4% | -14%[11.4 µM] | 70% | 4.1µM* | x
O=C1c2cccc3cccc(c23)C(=O)N1CCN1CCN(C(=S)Nc2ccc(F)cc2)CC1 | u | -4% | -8% | -19% | 55% | 21%
CC1=CC2=NC(=O)/C(=C\c3cc(C)n(-c4ccccc4F)c3C)C(=N)N2O1 | -3% | 19% | 4% | -22% | u | 10µM*
COC(=O)c1nn(-c2ccc3c(c2)OCO3)cc1O | 0% | -2% | 14% | -3% | i | 127%
COc1cccc(N2CC(C(=O)Nc3nnc(SCC(=O)Nc4ccc(NC(C)=O)cc4)s3)CC2=O)c1 (centres undefined) | u | -4% | 5% | -17% | u | 0%
Cc1cc(-c2ccccc2)n(-c2cc(N/N=C/c3ccccc3O)ncn2)n1 | -21% | -33% | 2% | u | -11% | 13µM*
O=C(Nc1cccc(C(F)(F)F)c1)Oc1ccc(Cl)c2cccnc12 | 3% | -12% | -1% | -47% | 2.3µM* | 2.6µM*
O=C(NC(=S)Nc1ccccc1)c1ccc(Br)o1 | -9% | 1% | u | -7%[2.29 µM] | 119% | 89%
C=C1c2cc3c(cc2NC(=S)N1Cc1ccccc1)OCO3 | -6% | -1% | -34% | -56% | u | 12µM*
CCOC(=O)c1c(NC(=O)CSc2ncnc3ccccc23)sc(C(C)=O)c1C | u | 14% | -8% | -17% | -23% | 4%
N#Cc1c(NC2CCCCC2)nc(-c2ccco2)c2c1CCCC2 | -5% | 2% | 35µM* | -27% | u | x
SMILES | AmpC detergent | SARS PLP yeast | Sm TGR block | AmpC no deterg | Pf growth 96h | Pf growth 48h
Nc1c(N(Cc2ccco2)C(=O)c2ccc(Br)cc2)c(=O)[nH]c(=O)n1Cc1ccccc1 | -1% | -5% | 35µM* | -28% | 2% | u
CSc1cccc(NC(=O)C2CCN(S(=O)(=O)c3ccc4[nH]c(=O)ccc4c3)CC2)c1 | 2% | x | -5% | x | x | x
CC(C)C(=O)Nc1ccc(C(=O)Nc2ccc(Br)cc2F)cc1 | -8% | -5% | -1% | -22% | 47% | 40%
Cc1nn2c(-c3ccc(S(=O)(=O)N4CCN(CCO)CC4)o3)nnc2c2ccccc12 | 0% | 5% | -19% | 177% | 10µM* | 9.3µM*
CCC(Sc1nc2ccccc2c(=O)n1CC1CCCO1)C(=O)NCc1cccnc1 (centres undefined) | -6% | -17% | 6% | 1% | 11% | u
C/C=C(\CS(=O)(=O)c1ccccc1)S(=O)(=O)c1ccccc1 | -4% | 0% | 35µM* | -27% | 23% | u
Cc1n[nH]c(=S)n(/N=C/c2cccc([N+](=O)[O-])c2)c1=O | -2% | 1% | 12% | 0% | u | 1.7µM*
Cc1ccc(NC(=O)c2cc(=O)c3ccccc3o2)cc1S(=O)(=O)N1CCCCC1 | -3% | 0% | 7% | -25% | u | 6.6µM*
COCCn1c(C)cc(/C=C(\C#N)C(=O)OC(C)C(=O)Nc2ccc(NC(C)=O)cc2)c1C (centres undefined) | -19% | -3% | -6% | -14% | -3% | 13%
COc1ccc(CN2C(=O)C(C)N(C(=O)c3c(F)cccc3F)c3ccccc32)cc1 (centres undefined) | 2% | -5% | 0% | -6% | 2.1µM* | 1.9µM*
NS(=O)(=O)c1ccc(CNC(=O)CCC2CCCCC2)cc1 | -3% | 3% | 1% | -30% | 23% | x
Cc1c(C(=O)Nc2ccc(F)c(F)c2)oc2ccc(S(=O)(=O)N3CCCCC3)cc12 | 0% | -1% | 7% | -40% | x | 13µM*
C=C1N(C)c2cc([N+](=O)[O-])c(N)cc2C1(C)C | 3% | 1% | 20µM* | -42% | u | u
